Laboratory results reported in PubChem BioAssay AID1159580 (chemical genetic matrix, 2015).
Out of some 5,500 compounds screened, about 2,000 (36%) were called active. Roughly 18% stayed inconclusive and do not appear here. Cut-off read from the data, not from the text of the source: active = normalized growth mostly below about 0.91 (no sharp cut-off); inconclusive = no clear call, values can overlap the other calls; inactive = mostly above about 0.92. Some of the results follow.

Assay: chemical genetic growth profiling, strain panel (AID 1159580);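 note: tested at 20 µM; growth read once vehicle control cultures reached saturation at 30 °C; 1 = growth at the plate median or of vehicle wells; lower values mean less growth of the strain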
Conditions: S. cerevisiae deletion strains, growth OD
[1] = locus YAL040C, strain CLN3, active compounds read low
[2] = locus YCL061C, strain MRC1 (second series), active compounds read low
[3] = locus YDR363W, strain ESC2, active compounds read low
[4] = locus YER002W, strain NOP16, active compounds read low
[5] = locus YJR075W, strain HOC1, active compounds read low
[6] = locus YNL175C, strain NOP13, active compounds read low
[7] = locus YNL197C, strain WHI3, active compounds read low
[8] = locus YNL224C, strain SQS1, active compounds read low
[9] = locus YOR083W, strain WHI5 (second series), active compounds read low

Measured: normalized growth

CC1(C)O[C@@H]2CC3C4CCC5=CC(=O)C=C[C@]5(C)C4[C@@H](O)C[C@]3(C)[C@]2(C(=O)CO)O1 (some centres undefined)
inactive: locus YAL021C, strain ccr4, active compounds read low 1.01 | locus YAL026C, strain drs2, active compounds read low 1.01 | locus YAL030W, strain snc1, active compounds read low 1.01 | locus YBL061C, strain skt5, active compounds read low 1 | locus YBR009C, strain hhf1, active compounds read low 1.01 | locus YBR023C, strain chs3, active compounds read low 1 | locus YBR171W, strain sec66, active compounds read low 0.994 | locus YBR231C, strain swc5, active compounds read low 1.01 | locus YBR279W, strain paf1, active compounds read low 1.01 | locus YCL011C, strain gbp2, active compounds read low 1 | locus YCL016C, strain dcc1, active compounds read low 1.01 | locus YCL061C, strain MRC1, active compounds read low 0.999 | locus YCL069W, strain vba3, active compounds read low 0.995 | locus YCR088W, strain abp1, active compounds read low 0.993 | locus YDL005C, strain med2, active compounds read low 0.999 | locus YDL040C, strain nat1, active compounds read low 1 | locus YDR001C, strain nth1, active compounds read low 0.999 | locus YDR069C, strain doa4, active compounds read low 1 | locus YDR137W, strain rgp1, active compounds read low 0.998 | locus YDR159W, strain sac3, active compounds read low 1.02 | locus YDR195W, strain ref2 1 | locus YDR297W, strain sur2, active compounds read low 1 | locus YDR334W, strain swr1, active compounds read low 1.01 | locus YDR335W, strain msn5, active compounds read low 1.01 | locus YDR392W, strain spt3, active compounds read low 0.983 | locus YEL003W, strain gim4, active compounds read low 1.01 | locus YEL037C, strain rad23, active compounds read low 0.994 | locus YEL061C, strain CIN8 (second series), active compounds read low 1 | locus YER015W, strain faa2, active compounds read low 1.01 | locus YER016W, strain bim1, active compounds read low 0.995 | locus YER111C, strain swi4, active compounds read low 1 | locus YER155C, strain BEM2 (second series), active compounds read low 0.984 | locus YFR010W, strain ubp6, active compounds read low 0.996 | locus YGL167C, strain pmr1, active compounds read low 1.01 | locus YGL173C, strain kem1, active compounds read low 1.01 | locus YGL227W, strain vid30, active compounds read low 0.998 | locus YGL240W, strain doc1, active compounds read low 1.01 | locus YGL253W, strain hxk2, active compounds read low 1 | locus YHR013C, strain ard1, active compounds read low 1.02 | locus YHR027C, strain rpn1, active compounds read low 1.01 | locus YHR030C, strain SLT2, active compounds read low 0.988 | locus YHR079C, strain IRE1, active compounds read low 0.974 | locus YHR142W, strain chs7, active compounds read low 1.01 | locus YJL092W, strain hpr5, active compounds read low 0.997 | locus YJL095W, strain BCK1 (second series), active compounds read low 1.01 | locus YJL095W, strain BCK1, active compounds read low 0.985 | locus YJL115W, strain asf1, active compounds read low 1 | locus YJL129C, strain trk1, active compounds read low 1.03 | locus YJL154C, strain vps35, active compounds read low 0.996 | locus YJL164C, strain tpk1, active compounds read low 1.01 | locus YJL166W, strain qcr8, active compounds read low 1.01 | locus YJL187C, strain SWE1, active compounds read low 1 | locus YJR066W, strain TOR1, active compounds read low 0.95 | locus YKL160W, strain elf1, active compounds read low 1.02 | locus YKR026C, strain gcn3, active compounds read low 0.982 | locus YKR091W, strain srl3, active compounds read low 1.01 | locus YLL001W, strain dnm1, active compounds read low 1 | locus YLL026W, active compounds read low 1 | locus YLL041C, strain sdh2, active compounds read low 1 | locus YLR027C, strain aat2, active compounds read low 1.01 | locus YLR113W, strain HOG1, active compounds read low 0.963 | locus YLR221C, strain rsa3, active compounds read low 1.01 | locus YLR258W, strain gsy2, active compounds read low 1 | locus YLR262C, strain YPT6 (second series), active compounds read low 1.01 | locus YLR320W, strain mms22, active compounds read low 1.01 | locus YLR342W, strain FKS1, active compounds read low 1.02 | locus YLR357W, strain rsc2, active compounds read low 0.976 | locus YLR370C, strain arc18, active compounds read low 1.01 | locus YLR384C, strain iki3, active compounds read low 1.01 | locus YML120C, strain ndi1, active compounds read low 1.01 | locus YMR058W, strain fet3, active compounds read low 1.02 | locus YMR125W, strain sto1, active compounds read low 0.992 | locus YMR129W, active compounds read low 1.01 | locus YMR205C, strain PFK2, active compounds read low 0.978 | locus YMR231W, strain pep5, active compounds read low 1 | locus YNL071W, strain lat1, active compounds read low 0.998 | locus YNL183C, strain NPR1, active compounds read low 0.918 | locus YNL209W, strain ssb2, active compounds read low 1.02 | locus YNL248C, strain rpa49, active compounds read low 1.01 | locus YNL322C, strain KRE1 (second series), active compounds read low 0.998 | locus YNR049C, strain mso1, active compounds read low 1.01 | locus YOR001W, strain rrp6, active compounds read low 1.01 | locus YOR070C, strain gyp1, active compounds read low 1 | locus YOR080W, strain dia2, active compounds read low 1 | locus YOR083W, strain WHI5, active compounds read low 1.02 | locus YOR106W, strain vam3, active compounds read low 1 | locus YOR231W, strain MKK1, active compounds read low 0.983 | locus YOR265W, strain rbl2, active compounds read low 1.01 | locus YOR270C, strain vph1, active compounds read low 1.03 | locus YOR290C, strain snf2, active compounds read low 1.01 | locus YPL051W, strain arl3, active compounds read low 1 | locus YPL078C, strain atp4, active compounds read low 0.995 | locus YPL106C, strain sse1, active compounds read low 0.998 | locus YPL240C, strain hsp82, active compounds read low 1 | locus YPL256C, strain CLN2, active compounds read low 0.996

C=CCN1CCc2cccc3c2[C@H]1Cc1ccc(O)c(O)c1-3
active: [2] 0.481 | [3] 0.516 | [5] 0.199 | locus YNL128W, strain TEP1, active compounds read low 0.888 | locus YNL322C, strain KRE1, active compounds read low 0.152 | [9] 0.712
inactive: [1] 0.942 | [4] 0.976 | locus YGR078C, strain PAC10, active compounds read low 0.979 | [6] 0.966 | [7] 0.961 | [8] 0.985

C=CCN1CC[C@]23c4c5ccc(O)c4O[C@@H]2/C(=N\N=C2\CC[C@@]4(O)C6Cc7ccc(O)c8c7[C@@]4(CCN6CC=C)[C@@H]2O8)CC[C@@]3(O)C1C5
inactive: [1] 1.01 | [2] 1 | locus YDR150W, strain NUM1, active compounds read low 1 | [3] 1.01 | [4] 1 | [5] 1 | locus YMR307W, strain GAS1, active compounds read low 1.01 | [6] 0.988 | [7] 1.02 | [8] 1.01 | [9] 1.02 | locus YPL055C, strain LGE1, active compounds read low 0.982
